Bioassay records (PubChem BioAssay)
FLuc inh = Photinus pyralis luciferase inhibition | P08659 | purified P. pyralis luciferase, luminescence, biochemical | Potency, µM (series often up to 115 µM), most hits filed as inhibitors | hit rate 2.5% among 76,000; note: nearly all actives have a fitted effect of over 65% in size
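FLuc 10nM, D-luciferin 10uM, ATP 10uM, Mg acetate 10mM, Tris acetate pH 7.5, Tween/BSA; cpd qHTS; enzyme added last; CCD luminescence.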
hNpr1 antagonist = human Npr1 receptor antagonism; P16066; HEK293 hNpr1 GloSensor cGMP, ANP-stimulated luminescence; Potency, µM (series often up to 46.3 µM), for inactives: at the highest dose activity change, negative = inhibition, actives largely listed as inhibitors; hit rate 1.6% among 76,000; AID 1347048; calls by dose curve; note: nearly all actives have a fitted effect of over 60% in size
Target sequence (P16066 whole entry, looked up): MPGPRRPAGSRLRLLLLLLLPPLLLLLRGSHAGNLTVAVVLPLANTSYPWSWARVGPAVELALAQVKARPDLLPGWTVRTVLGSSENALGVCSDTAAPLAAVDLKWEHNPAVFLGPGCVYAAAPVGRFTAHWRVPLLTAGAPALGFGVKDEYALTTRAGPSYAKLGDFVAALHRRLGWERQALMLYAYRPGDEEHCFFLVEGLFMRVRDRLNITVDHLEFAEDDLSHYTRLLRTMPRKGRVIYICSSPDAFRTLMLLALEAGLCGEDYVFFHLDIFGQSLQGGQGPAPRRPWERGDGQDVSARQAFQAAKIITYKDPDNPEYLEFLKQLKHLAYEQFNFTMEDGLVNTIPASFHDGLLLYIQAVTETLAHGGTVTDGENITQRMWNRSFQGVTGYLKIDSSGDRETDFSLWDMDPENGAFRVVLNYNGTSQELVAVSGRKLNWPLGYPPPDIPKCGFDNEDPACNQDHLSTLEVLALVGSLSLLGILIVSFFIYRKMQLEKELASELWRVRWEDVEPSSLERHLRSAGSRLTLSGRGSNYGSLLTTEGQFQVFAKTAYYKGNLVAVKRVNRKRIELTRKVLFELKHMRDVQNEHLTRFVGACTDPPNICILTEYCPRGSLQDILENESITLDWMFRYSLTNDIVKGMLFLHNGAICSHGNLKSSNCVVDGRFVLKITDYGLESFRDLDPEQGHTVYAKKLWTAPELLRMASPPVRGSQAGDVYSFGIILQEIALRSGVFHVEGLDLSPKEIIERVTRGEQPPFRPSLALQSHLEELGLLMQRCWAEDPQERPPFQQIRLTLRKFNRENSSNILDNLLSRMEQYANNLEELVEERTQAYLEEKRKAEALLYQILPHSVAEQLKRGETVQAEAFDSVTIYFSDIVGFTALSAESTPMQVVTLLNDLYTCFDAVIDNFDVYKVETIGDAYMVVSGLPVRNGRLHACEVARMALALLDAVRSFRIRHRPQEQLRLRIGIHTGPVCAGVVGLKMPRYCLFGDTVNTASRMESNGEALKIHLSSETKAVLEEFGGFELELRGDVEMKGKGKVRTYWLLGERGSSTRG
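Compound pre-incubated 30 min at room temperature on GloSensor-loaded HEK293 cells stably carrying hNpr1 and the pGS-40F cGMP biosensor. Stimulation uses hNppA at 0.1 nM final; luminescence is taken at baseline and 20 min post-agonist.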
NIH3T3 tox = cytotoxic compounds in NIH 3T3 cells; hit rate 4.3% among 94,000; NIH 3T3 viability, CellTiter-Glo ATP luminescence, 48-72 h; Potency, µM (doses to about 96.7 µM), without a hit: top-dose activity change, negative = cytotoxicity, usual class: inhibitors; AID 1345082; note: nearly all actives have a fitted effect of over 55% in size
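Cytotoxicity was measured by CellTiter-Glo ATP luminescence after 48 or 72 h compound exposure at 37 °C. Mouse NIH 3T3 fibroblasts were seeded at 400 cells/well and dosed by 23 nL pin transfer.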
HEK cytotox = kills HEK 293 cells; HEK 293 viability, ATP luminescence (CellTiter-Glo), 48-72 h; Potency, µM (doses to about 115 µM), for inactives: at the highest dose activity change, negative = cytotoxicity, hits mostly inhibitors; AID 1345083; hit rate 6.6% among 94,000; note: nearly all actives have a fitted effect of over 60% in size
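250 HEK 293 cells/well; compound by pintool; incubated 48 or 72 hr at 37 degree Celsius; CellTiter-Glo added, 10 min RT, luminescence imaged.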
* = called active by the depositor; i = inactive; ? = inconclusive; . = no result shown; ! = repeats disagree; [ ] = remark or other dose. Most compounds without a hit are left out; they make up all but 11% or so of the library. Unless noted, calls come from the whole dose curve; as a rule, active = well fitted curve in the direction sought with a large enough effect; inconclusive = small, poorly fitted or top-dose-only effect, or another doubt; inactive = no such curve, though single readings can be large; an effect the other way counts as inactive or inconclusive. % is set by controls: 0 for no effect and ±100 for the full control effect; potency is the fitted concentration of half-maximal effect.

SMILES	FLuc inh	hNpr1 antagonist	NIH3T3 tox	HEK cytotox
Cc1ccc(NC(=O)C2CCN(C(=O)c3ncn4c3COC(c3ccc(F)cc3)C4)CC2)cc1C (stereo not drawn)	35µM*	1%	i	13%
CCCN1CCN(C(=O)Cn2c(C)ccc(NC(=O)Nc3ccccc3)c2=O)CC1	35µM*	8%	i	-3%
CN1CCN(c2ccc3ncc(Nc4ccc5c(c4)OCCO5)n3n2)CC1	i	-1%[70.6 µM]	?	?
CC(C)(C)C(=O)N1CCN(Cc2ccccc2-c2cccnc2)CC1	.	.	-29%[138 µM]	100µM*
COCC(=O)N1CCN2C(=O)c3cc(-c4ccc(OC)cc4)ccc3NC(=O)[C@H]2C1	i	1%[70.6 µM]	-3%[174 µM]	-16%[172 µM]
CC1CCC(NC(=O)c2cc3n(n2)CC(c2ccc4c(c2)OCO4)OC3)CC1 (stereo not drawn)	i	-9%	?	22µM*
CSCC(=O)N1CCCC(CCc2cccc(F)c2)C1 (stereo not drawn)	?	-19%	?	20µM*
Clc1cc(NC2CCCCCC2)n2nccc2n1	i	4%[70.6 µM]	?	89µM*
COc1ccc(CN2C(=O)COC[C@H]2C(=O)Nc2ccc(OC)c(OC)c2)cc1OC	i	-2%	-1%	-1%
O=C(c1ccc(F)c(F)c1)N1CCN(c2cc(-c3ccc(Cl)cc3)[nH]n2)CC1	i	?	35µM*	?
O=C(NCc1ccc(F)c(F)c1)c1ccc2nnc(Cc3ccc(Cl)cc3)n2c1	.	.	35µM*	?
Cc1ccc(NC(=O)Nc2ccccc2)c(=O)n1CC(=O)NCCN1CCCCC1	i	7%	i	9%
O=C(c1ccccc1Cl)N1CCC2(CC1)Cc1ccccc1NC2=O	i	5%	?	45µM*
N#Cc1ccc(S(=O)(=O)N2C[C@@H](Oc3ccccc3)C[C@H]2C(=O)N2CCOCC2)cc1	.	.	-1%	i
COc1ccc(-c2[nH]nc3ncc(-c4ccccc4F)nc23)cc1F	i	-16%[70.6 µM]	50µM*	?
COc1ccc(-c2cnc3n[nH]c(-c4ccccc4C)c3n2)cn1	i	-9%[70.6 µM]	?	32µM*
CCn1c(C2CCCN(C(=O)Nc3ccccc3F)C2)nn(C)c1=O (stereo not drawn)	.	.	-18%	-8%
COc1ccccc1-c1nc2nccc(-c3ccc4c(c3)OCCCO4)n2n1	?	-12%	?	18µM*
COc1ccc(-c2ccc(C(=O)NCCCc3ccccc3)cc2)nn1	.	.	?	-23%[172 µM]
O=C(NCc1ccccn1)c1cccc(OC2CCN(c3cnccn3)CC2)c1	i	?	?	45µM*
O=C(NCc1ccco1)N1CCc2nc3cc(-c4ccccc4Cl)[nH]n3c(=O)c2C1	14µM*	-15%	?	?
CC1=C[C@@H](CNS(=O)(=O)c2ccccc2)[C@H](C(C)C)C[C@H]1CC(=O)NCCN(C)C	i	-1%	?	?
Cn1ncc2c(C(=O)NCc3ccc(F)cc3)cc(C(C)(C)C)nc21	.	.	?	100µM*!
Cn1ccc2c(C(=O)NCCc3cnc[nH]3)nc(-c3cccc(C(F)(F)F)c3)cc21	i	-6%[70.6 µM]	35µM*	40µM*
CN(c1ccccc1)c1ccc2c(n1)CN(Cc1ccc(F)cc1)C(=O)CO2	50µM*	?	89µM*	?
SMILES	FLuc inh	hNpr1 antagonist	NIH3T3 tox	HEK cytotox
Cc1ccc(-c2noc([C@@H]3Cc4nc[nH]c4CN3Cc3ccc(CO)o3)n2)cc1	63µM*	2%[70.6 µM]	-10%[174 µM]	-19%[172 µM]
O=C1NC(=NC2CCCC2)C2(CCN(Cc3ccccc3)CC2)N1c1cc(F)cc(F)c1	.	.	-13%	-28%
CC(=O)Nc1cc(-c2cn(C)c(=O)n3cc(COc4ccc(Cl)cc4)nc23)ccn1	i	-13%[70.6 µM]	-41%[138 µM]	-50%[172 µM]
O=C(c1cccc(O)c1)N1CC=C(c2cnc3cnc(-c4ccccc4)cn23)CC1	i	-20%[70.6 µM]	?	100µM*
COc1ccc(F)cc1-c1ccc(CN2CCCCC2C(=O)NCc2cccs2)cc1 (stereo not drawn)	.	.	13µM*	?
CCCNC(=O)c1c(C)oc2ccn(Cc3ccc(F)cc3)c(=O)c12	i	-15%	?	35µM*
CC1(c2ccccc2)N(Cc2ccc(O)cc2)C(=O)OC12CCN(Cc1cccnc1)CC2 (stereo not drawn)	i	-14%	?	-12%
COc1cccc(-c2cccc(C(=O)N3CCCC3C(=O)NC3CCCC3)c2)c1 (stereo not drawn)	.	.	-22%	-30%
O=C(Nc1cccc(C(F)(F)F)c1)c1nc2c(o1)CCN(Cc1nccs1)CC2	16µM*	35µM*	?	?
COc1ccc(-c2ccc3ncc(Nc4cc(F)ccc4OC)n3n2)cn1	i	-7%[70.6 µM]	-11%[138 µM]	?
CCOCC1(C)COc2ccc(C(=O)Nc3cccc(OC)c3)cc2N1 (stereo not drawn)	20µM*	-4%[70.6 µM]	-30%[138 µM]	?
Cc1nn2c(c1-c1ccccc1C(C)C)N(Cc1ccc(C(=O)O)s1)CCC2	i	-8%[70.6 µM]	?	?
CC(=O)N1CCCN(c2cc(Cl)nc3ccnn23)CC1	i	31%[70.6 µM]	-19%[138 µM]	-22%[172 µM]
COc1ccc(CC2CCN(C(=O)c3c(C)noc3-c3ccc4c(c3)OCO4)CC2)cc1	i	?	25µM*	35µM*
CCCCn1c(CN(C)Cc2[nH]c3ccccc3c2C)cnc1S(=O)(=O)CC	i	-3%	?	?
CC1(COCC2CC2)COc2ccc(C(=O)NCc3ccccc3)cc2N1 (stereo not drawn)	i	-7%[70.6 µM]	?	?
COC1C(=O)N(c2cccc(F)c2)C12CCN(S(=O)(=O)Cc1ccccc1)CC2 (stereo not drawn)	i	-3%	-17%	?
CC(C)CNC(=O)C1CCN(Cc2ccccc2-c2cccnc2)CC1	.	.	-36%[138 µM]	?
O=C1CC(c2ccccc2)N(C(=O)CNC(=O)C2(c3ccccc3)CC2)CCCCCCN1 (stereo not drawn)	i	6%	-10%	2%
COc1ccccc1-c1nc(-c2c(C)noc2C)cc2cc(CN(C)C)oc12	i	1%[70.6 µM]	?	?
COc1ccc(-c2ccc(C(=O)N3CCN(C(=O)c4ccccc4C)CC3)cc2)nn1	.	.	i	-5%
CC1=C[C@@H](CN2CCN(C)CC2)[C@H](C(C)C)C[C@H]1Cc1nnc(-c2ccc(N(C)C)cc2)o1	i	2%	40µM*	22µM*
O=C(NCc1ccc(F)cc1)c1ccc2nnc(C3CC3)n2c1	.	.	?	-21%[172 µM]
C[C@H](C(=O)N1CCOCC1)C1CC[C@@]2(C)Cc3sc(CS(=O)(=O)C(C)(C)C)nc3[C@@H](C)[C@@H]2[C@H]1O (stereo partly drawn)	i	-3%	-23%	-26%
O=C1NCc2ccccc2CC12CCN(Cc1ccc(-c3ccccc3)cc1)CC2	.	.	25µM*	32µM*
Cc1ccc(Nc2ccnc(N3CCC(C(=O)NC4CC4)CC3)n2)cc1	.	.	35µM*	?
COCCOCC(=O)N1CCC2(CC1)CC(N(C1CC1)S(C)(=O)=O)CCO2 (stereo not drawn)	.	.	-18%	-1%
